Data reported in PubChem BioAssay AID624341 (National Center for Advancing Translational Sciences (NCATS), 2012).
Activity calls are given as the source filed them.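 The calls were made as follows: active = potency half-inhibition concentration of 75 µM or lower; inconclusive = potency above 75 µM but under 100 µM; inactive = potency of 100 µM or higher.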

The compounds below were run against Ubiquitin carboxyl-terminal hydrolase 7 (Homo sapiens) (UniProt Q93009) (assay: Inhibitors of USP1/UAF1: Hit Validation in USP7 Diubiquiting Gel Assay). Details: USP7 K63 diubiquitin cleavage, SDS-PAGE gel densitometry.
Ubiquitin carboxyl-terminal hydrolase 7 (Homo sapiens), sequence (Q93009 whole entry, looked up): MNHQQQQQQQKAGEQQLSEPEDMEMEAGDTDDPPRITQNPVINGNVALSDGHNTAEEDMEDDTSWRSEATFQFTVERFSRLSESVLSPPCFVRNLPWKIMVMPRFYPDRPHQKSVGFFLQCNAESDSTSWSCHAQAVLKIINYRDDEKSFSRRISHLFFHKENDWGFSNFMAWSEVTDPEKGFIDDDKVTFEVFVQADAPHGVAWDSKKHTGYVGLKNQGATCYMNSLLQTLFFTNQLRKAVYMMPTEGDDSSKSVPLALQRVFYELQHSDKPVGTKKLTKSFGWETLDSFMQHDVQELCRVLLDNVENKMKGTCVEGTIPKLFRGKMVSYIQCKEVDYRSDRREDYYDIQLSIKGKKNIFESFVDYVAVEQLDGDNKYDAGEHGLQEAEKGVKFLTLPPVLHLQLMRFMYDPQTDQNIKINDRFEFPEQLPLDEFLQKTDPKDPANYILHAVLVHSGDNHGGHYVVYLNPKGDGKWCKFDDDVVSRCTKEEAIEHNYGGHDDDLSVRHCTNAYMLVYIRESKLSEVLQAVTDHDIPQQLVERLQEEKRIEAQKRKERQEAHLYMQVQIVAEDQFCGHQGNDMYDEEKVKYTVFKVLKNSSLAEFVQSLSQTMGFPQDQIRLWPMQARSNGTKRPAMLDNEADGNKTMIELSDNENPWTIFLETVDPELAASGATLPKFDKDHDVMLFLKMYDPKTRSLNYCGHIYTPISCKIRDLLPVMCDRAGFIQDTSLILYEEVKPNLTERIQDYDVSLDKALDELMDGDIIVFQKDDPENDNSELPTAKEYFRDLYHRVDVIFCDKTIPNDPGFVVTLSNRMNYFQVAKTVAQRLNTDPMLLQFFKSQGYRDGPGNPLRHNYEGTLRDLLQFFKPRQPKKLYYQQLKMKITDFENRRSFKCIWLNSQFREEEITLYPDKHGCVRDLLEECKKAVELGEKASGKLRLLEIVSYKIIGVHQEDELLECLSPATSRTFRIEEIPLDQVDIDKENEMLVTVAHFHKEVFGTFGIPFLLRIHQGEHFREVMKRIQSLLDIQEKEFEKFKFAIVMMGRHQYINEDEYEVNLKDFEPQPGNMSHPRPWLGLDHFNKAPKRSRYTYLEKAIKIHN
Description: Deubiquitinating enzymes (DUBs) are a class of enzymes that can cleave isopeptide bond formed between the C-terminal carboxylate of ubiquitin and a lysine side-chain amino group on the target protein. Among them, ubiquitin specific proteases (USPs) constitute the largest DUB family. Human USPs are emerging as promising targets for pharmacological intervention because of their connection to a number of human diseases, including prostate, colon and breast cancer (1, 2), pediatric acute lymphoblastic leukemia (3), and familial cylindromatosis (4). The advantage of inhibiting USPs lies in the potential specificity of therapeutic intervention that can lead to better efficacy and reduce nonspecific side effects. In a collaboration between the University of Delaware and the NIH Chemical Genomics Center, a high-throughput screen assay was developed to screen for USP1/UAF1 inhibitors. This miniaturized assay has a fluorescent read-out and is used to screen the NIH Molecular Libraries Small Molecule Repository (MLSMR) in order to identify a small molecule that inhibits USP1. Follow-up assays have also been developed to further test the hits from the primary screen. This assay validates the hits identified from the primary screen using a USP7 diubiquiting gel assay. NIH Chemical Genomics Center [NCGC] NIH Molecular Libraries Probe Centers Network [MLPCN] MLPCN Grant: DA030552-01 Assay Submitter (PI): Zhihao Zhuang, University of Delaware 1. Priolo, C., et al. (2006) The isopeptidase USP2a protects human prostate cancer from apoptosis. Cancer Res 66, 8625-8632 2. Popov, N., et al. (2007) The ubiquitin-specific protease USP28 is required for MYC stability. Nat Cell Biol 9, 765-774 3. […]
The inhibition assay contains 5 nM USP7, 2 microM K63 linked diubiquitin, and inhibitors at varied concentrations (0.08 microM - 114 microM). […] The intensity of the individual diubiquitin and monoubiquitin band was quantified using Quantity One 4.3.1 (Biorad, Hercules, CA). The percentage of the conversion was determined and used to calculate the reaction rate. […]

Potency, active:
Cc1ccccc1-c1nc(NCc2cccs2)c2ccccc2n1 19.4 µM
FC(F)(F)c1ccccc1-c1nc(NCc2cccs2)c2ccccc2n1 37.8 µM
Cc1cccc(CNc2ccnc(-c3ccccc3C(F)(F)F)n2)c1 20.9 µM
